The source of these data is PubChem BioAssay (NCI).

Test systems include T-47D breast; BT-549 breast; MDA-MB-435 melanoma; SW-620 colon; MCF7 breast; HCT-116 colon; HCC-2998 colon; KM12 colon.
Holding throughout (assay): NCI-60 one-dose screen, 48 h (100 = growth as untreated, 0 = no growth, -100 = all killed)
Conditions in all cases: 10 µM unless noted

About 83,000 compounds went through this panel and 20% of them were active in at least one assay; those are over-represented in the sample as a whole.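 Treatment: one concentration, 48 hours, 96-well format. Scoring: percent growth, with anything below 10 considered active.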 Unmarked numbers belong to inactive results. Active and inactive are the calls of the source.

As for `Cc1ccc(Cc2c(C=O)nc(N)[nH]c2=O)c2ccccc12`, the growth with T-47D breast is 95.5%; with BT-549 breast, 87.9%; in the experiment on MDA-MB-435 melanoma, 107%; with SW-620 colon it was 103%; in the experiment with MCF7 breast, 103%; in the experiment with HCT-116 colon, 88.2%. Besides, the growth in the experiment on HCC-2998 colon was 101%; in the experiment with KM12 colon it was 102%.

For the compound `ClC(Cl)c1nc(-c2ccccc2)nc2cc(-c3ccccc3)nn12`, the growth was 24.2% in the experiment on T-47D breast; 93.3% with BT-549 breast; 94.2% in the experiment on MDA-MB-435 melanoma; 14.8% in the experiment with SW-620 colon; 47.9% in the experiment on MCF7 breast; 29.7% in the experiment on HCT-116 colon. Besides, the growth in the experiment with HCC-2998 colon was 88.9%; in the experiment with KM12 colon, 37.3%.

With `O=Nc1c(-c2cccc([N+](=O)[O-])c2)nc2ncccn12`, the growth in the experiment with T-47D breast was 73%; in the experiment on BT-549 breast, 73.4%; in the experiment on MDA-MB-435 melanoma, 99.2%; in the experiment on SW-620 colon, 18.2%; with MCF7 breast it was 70.2%; with HCT-116 colon it was 51.1%. For the same compound, the growth with HCC-2998 colon is 93.6%; in the experiment with KM12 colon it was 89.3%.

Consider `C/C(=N/NC(=S)Nc1ccccc1)c1nc2ccc(Cl)cc2[nH]1`, for which the growth was -68.3% (active) with T-47D breast; -94.9% (active) with BT-549 breast; -84.5% (active) in the experiment on MDA-MB-435 melanoma; -76.9% (active) with SW-620 colon; -85.4% (active) in the experiment on MCF7 breast; -27% (active) in the experiment with HCT-116 colon. The growth was -89.9% (active) with HCC-2998 colon and -82.5% (active) in the experiment on KM12 colon.

Regarding `Brc1ccc(-c2[nH]ncc2-c2c[nH]c3ccccc23)cc1`, the growth in the experiment with T-47D breast was 88.2%; with BT-549 breast, 80.1%; in the experiment on MDA-MB-435 melanoma it was 92.7%; with SW-620 colon, 96.2%; in the experiment with MCF7 breast, 66.8%; in the experiment with HCT-116 colon, 98.4%. Also, the growth in the experiment with HCC-2998 colon was 112%; with KM12 colon, 94.3%.

Regarding `COc1ccc2[nH]c(=O)c(/C=N/Nc3nc(-c4ccccc4)cs3)c(O)c2c1`, the growth is 72.6% in the experiment with T-47D breast; 60.8% in the experiment with BT-549 breast; 79.3% with MDA-MB-435 melanoma; 67.2% in the experiment with SW-620 colon; 67.2% in the experiment on MCF7 breast; 50.8% in the experiment with HCT-116 colon. Besides, the growth in the experiment on HCC-2998 colon is 77.6%; in the experiment on KM12 colon, 69.3%.

As to `O=c1ccn(C2CC(O)C(O)C(CO)O2)c(=O)[nH]1` (stereo not drawn), the growth with T-47D breast is 102%; with BT-549 breast it was 114%; with MDA-MB-435 melanoma it was 116%; in the experiment on SW-620 colon, 114%; in the experiment on MCF7 breast, 97.4%; in the experiment with HCT-116 colon it was 107%. For the same compound, the growth in the experiment with HCC-2998 colon is 117%; with KM12 colon, 121%.

With `C=C[C@@H]1C[C@H](O)Cc2ccccc2N1`, the growth with T-47D breast is 118%; in the experiment on BT-549 breast it was 113%; in the experiment on MDA-MB-435 melanoma, 107%; in the experiment on SW-620 colon it was 105%; in the experiment with MCF7 breast it was 105%; in the experiment with HCT-116 colon, 113%. Further, the growth with HCC-2998 colon is 99.6%; with KM12 colon it was 109%.

Consider `COc1ccc(/C=C/c2c(C(C)=O)c(C)nc3ccccc23)cc1`, for which the growth with T-47D breast is 39.5%; in the experiment on BT-549 breast, 61.6%; with MDA-MB-435 melanoma, 69.1%; in the experiment on SW-620 colon, 86.8%; in the experiment with MCF7 breast it was 85.8%; in the experiment on HCT-116 colon, 70.8%. For the same compound, the growth in the experiment with HCC-2998 colon was 93.3%; in the experiment with KM12 colon it was 93%.

For the compound `CCCCC(CC)OC(=O)C(Br)CC` (stereo not drawn), the growth was 103% in the experiment on T-47D breast; 100% with BT-549 breast; 109% in the experiment on MDA-MB-435 melanoma; 114% in the experiment on SW-620 colon; 102% with MCF7 breast; 101% in the experiment on HCT-116 colon. Also, the growth was 104% in the experiment on HCC-2998 colon and 101% with KM12 colon.

Take `COc1ccc(-c2nc(/C=N/Nc3cc(C)nc4ccc(Br)cc34)c(C)o2)cc1`: the growth is -42.1% (active) with T-47D breast; 91% in the experiment on BT-549 breast; -95.6% (active) in the experiment on MDA-MB-435 melanoma; -86.6% (active) with SW-620 colon; -75.2% (active) with MCF7 breast; -74.6% (active) in the experiment on HCT-116 colon. Besides, the growth in the experiment on HCC-2998 colon was -67.1% (active); with KM12 colon, -90.4% (active).

As to `CCN(CC)CCCC(C)Nc1c2ccc(Cl)cc2nc2cc(OC)c(OC)cc12` (stereo not drawn), the growth in the experiment on T-47D breast is 61.9%; in the experiment with BT-549 breast it was 55.3%; in the experiment with MDA-MB-435 melanoma, -81.8% (active); in the experiment with SW-620 colon, -25.2% (active); with MCF7 breast it was 0.0607% (active); with HCT-116 colon it was -42.5% (active). Moreover, the growth with HCC-2998 colon was 18.1%; in the experiment on KM12 colon, 8.52% (active).

Turning to `O=C(NNC(=S)Nc1ccccc1)c1cc2ccc1CCc1ccc(cc1)CC2`, the growth with T-47D breast was 53.6%; in the experiment on BT-549 breast it was 80.4%; with MDA-MB-435 melanoma it was 70.3%; with SW-620 colon, 63.6%; in the experiment with MCF7 breast, 61.7%; with HCT-116 colon, 44.5%. Moreover, the growth was 70.2% in the experiment with HCC-2998 colon and 77.1% in the experiment on KM12 colon.

Regarding `C=C(C)[C@@H]1C[C@@H]2Cc3cc(F)ccc3N1O2`, the growth in the experiment with T-47D breast is 107%; with BT-549 breast it was 106%; with MDA-MB-435 melanoma, 104%; in the experiment on SW-620 colon, 98.6%; in the experiment with MCF7 breast, 95.6%; with HCT-116 colon it was 98.2%. Moreover, the growth in the experiment on HCC-2998 colon is 93.9%; in the experiment with KM12 colon it was 103%.

For the compound `Cc1cc(N)n(S(=O)(=O)c2oc(-c3ccccc3)nc2C#N)n1`, the growth with T-47D breast is 71%; with BT-549 breast it was 101%; in the experiment with MDA-MB-435 melanoma it was 91.8%; in the experiment with SW-620 colon, 48.9%; with MCF7 breast, 64%; with HCT-116 colon it was 75%. The growth is 114% with HCC-2998 colon and 101% in the experiment with KM12 colon.

Regarding `COc1cc(-c2nc(-c3nc4ccc(Cl)cc4[nH]3)cc3c2[nH]c2ccccc23)cc(OC)c1OC`, the growth in the experiment on T-47D breast is 54.2%; with BT-549 breast it was 70.8%; in the experiment with MDA-MB-435 melanoma it was 75.5%; in the experiment with SW-620 colon, 96.2%; in the experiment with MCF7 breast, 47.9%; with HCT-116 colon, 58.7%. Further, the growth in the experiment with HCC-2998 colon was 68.7%; in the experiment on KM12 colon, 71%.
